An excerpt weighted towards active compounds, which were near 13% of everything screened.
HCMV inh: human cytomegalovirus inhibition; HFF cells, HCMV-luciferase reporter, 72 h; active compounds read low; activity change, negative = inhibition, % at 57.5 µM; 4.5% of 410,000 active; AID 1259415; in the data active means activity change below about -60%; inconclusive means no clear call, values can overlap the other calls; inactive means above about -39%
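Compounds were evaluated in HFFs infected with an HCMV luciferase reporter virus (MOI 1 PFU/cell). Luciferase in lysates collected 72 h post infection served as the replication measure.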
Pf growth 48h: P. falciparum growth inhibition at 48 hours (one generation) | P. falciparum luciferase growth in erythrocytes, 48 h | Potency, µM (doses to about 28.7 µM), without a hit: top-dose activity change, negative = inhibition, hits mostly inhibitors | 5.9% of 310,000 active | AID 504832; further: potency means the concentration at half of the fitted maximal effect
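Read-out is firefly luciferase luminescence from an integrated reporter in P. falciparum, so falling signal marks reduced parasite growth. Infected erythrocytes were at 2% hematocrit and 0.1% parasitemia (final) in Albumax-supplemented RPMI 1640.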
Pf growth 96h: inhibits malaria parasite growth, 96 h | P. falciparum luciferase reporter growth, 96 h | Potency, µM (top dose mostly 28.7 µM), inactives show at the top dose activity change, negative = inhibition, actives largely listed as inhibitors | 6.9% of 320,000 active | AID 504834; further: potency means the concentration at half of the fitted maximal effect
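Infected RBCs, 2% Hct / 0.05% parasitemia final; luciferase-reporter P. falciparum; cpd 96 h, 37 C, 5% CO2; luciferase detection reagent; luminescence.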
HCV inhibitor: blocks hepatitis C virus. Huh7.5.1 HCVcc-Cre infection, luciferase reporter, 44 h. Potency, µM (top dose mostly 41.8 µM), for the others: at the highest dose activity change, negative = inhibition, most hits filed as inhibitors. 3.4% of 340,000 active; further: potency means the concentration at half of the fitted maximal effect
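Infectious HCV cell culture screen: compound-treated cells (1,000/well, pre-plated 4 h) are infected with HCVcc-Cre at roughly 0.5 moi and grown 44 h. Infection is quantified by luciferase signal after 15 min substrate incubation at room temperature.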
Active calls of the source: *; ? = inconclusive; nt = no result shown; [ ] = another dose, or the depositor's remark. Unless noted, the call rests on the fitted dose curve; in most records, active means well fitted inhibition curve with a large enough effect; inconclusive means small, poorly fitted or top-dose-only effect, or another doubt; inactive means no such curve, though single readings can be large or run the other way. On the % scale 0 is the no-effect control and ±100 the full control effect.

SMILES	HCMV inh	Pf growth 48h	Pf growth 96h	HCV inhibitor
Cn1cccc1Cc1nnc(SCC(=O)NC2CCCC2)n1CCc1ccccc1	20	nt	8.3µM*	-11%
COc1ccccc1/C=N/NC(=O)CN(C1=NS(=O)(=O)c2ccccc21)c1ccccc1	-38	1%	0.15µM*	6%
COc1ccc(CC(=O)N2CCN(c3ccccn3)CC2)cc1OC	3	-11%	nt	4%
NC(=O)[C@@H]1CSSCCC(=O)N[C@@H](CCCCN=C(N)N)C(=O)NCC(=O)N[C@@H](CC(=O)O)C(=O)N[C@@H](Cc2c[nH]c3ccccc23)C(=O)N2CCC[C@H]2C(=O)N1	nt	1%	7%	nt
COc1c(O)ccc(/C=C(\C#N)c2nc3ccccc3[nH]2)c1[N+](=O)[O-]	-23	8%	4.1µM*	-2%
Cc1ccc(C2=NCC(C)n3c2c2ccccc2[n+]3[O-])cc1 (centres undefined)	19	nt	nt	nt
COCCn1c(=O)[nH]c2cc(C(=O)Nc3cc(OC)c(OC)c(OC)c3)ccc2c1=O	29	?	5.2µM*	?
Brc1ccc(-c2nnc3ccc(N4CCN(c5ccccc5)CC4)nn23)cc1	nt	?	12µM*	-26%
CC(NC(=O)c1ccccc1F)c1nnc(SCC(=O)NC2CCCC2)n1C (centres undefined)	-64*	8%	19%	8%
O=C(Nc1ccccc1-c1nnc(SCc2ccccc2)o1)c1ccccc1	11	?	?	?
O=C(NCC1CC1)c1onc(CSc2nc3ccccc3[nH]2)c1C(=O)NCC1CC1	?	?	10µM*	-13%
C/C=C/c1ccc(OCC(=O)Nc2cc(OC)c(OC)c(OC)c2)c(OC)c1	-29	-16%	?	?
O=C(CCc1ccccc1)NNC(=O)Nc1ccc(Br)cc1	15	21%	-1%	-4%
COc1cccc(-n2nnnc2SCC(=O)Nc2ccc(OC)cc2OC)c1	-10	24%	3%	6%
Cc1cc(C)cc(NS(=O)(=O)c2ccc3[nH]cc(C(=O)NCc4ccccc4Cl)c(=O)c3c2)c1	-12	nt	nt	nt
CC1CC(C)CN(S(=O)(=O)c2ccc(C(=O)Nc3sccc3C(N)=O)cc2)C1 (centres undefined)	12	?	?	?
O=C(CCCc1ccccc1)NCCN1CCOCC1	-100*	21%	23%	20%
Cc1cccc(C)c1NC(=O)C(c1ccccc1OC(F)(F)F)N1CCC(c2ccccc2)CC1 (centres undefined)	-6	nt	nt	nt
Cc1nc(N2CCOCC2)c2c(C(=O)N(C)c3ccccc3)c(C)oc2n1	41	nt	nt	nt
C#CCNC(=O)C[C@H]1C[C@@]2(C(=O)OC)C(=C[C@H](C(C)(C)C)O[C@@H]2C)N(CCc2ccc(OC)c(OC)c2)C1=O	-30	nt	nt	nt
CC(=O)N(CCC(Cc1ccccc1)c1ccco1)Cc1ccco1 (centres undefined)	25	?	?	11µM*
COCCN(C(=O)Cc1cccs1)C(C(=O)NCc1ccc(OC)cc1)c1ccc(OC)cc1 (centres undefined)	25	13µM*	?	7%
CC1CCN(S(=O)(=O)c2cc(C(=O)NC3(C)CCS(=O)(=O)C3)ccc2Br)CC1 (centres undefined)	-61*	?	9.3µM*	-1%
COC(=O)c1c(C)[nH]c(C(=O)/C=C/c2ccccc2Cl)c1C	28	74%	-8%	-13%
Cc1cccc(C)c1N1C(=O)c2ccccc2NC(=O)C1C(=O)Nc1ccc2c(c1)OCCO2 (centres undefined)	30	nt	nt	nt
SMILES	HCMV inh	Pf growth 48h	Pf growth 96h	HCV inhibitor
COc1ccc(C2C(=O)N(C3CCCCC3)CC(=O)N2CCc2ccc(OC)c(OC)c2)cc1 (centres undefined)	2	nt	nt	nt
Cc1c(C2=CCN(S(=O)(=O)c3ccc(Cl)cc3)CC2)c2ccccc2n1CC(=O)N1CCCC1	12	nt	nt	nt
CCCc1nc2ccc(NC(=O)c3ccco3)cc2c(=O)n1Cc1ccccc1Cl	?	2.3µM*	0%	?
CCOC(=O)c1ccc(Nc2nc3ccc(C(=O)c4ccccc4)cc3n3c(C)nnc23)cc1	-18	nt	nt	nt
C=C(C)C1CC=C(CN2CCC(O)CC2)CC1 (centres undefined)	18	nt	13%	-10%
COC(=O)C1=C(c2ccccc2OCc2ccccc2)C[C@@H]2CC[C@H]1N2C(=O)NCc1ccc([N+](=O)[O-])cc1	15	12µM*	?	13µM*
O=C(NCCc1ccccc1)C(=O)NCC(c1cccnc1)N1CCN(c2ccc(F)cc2)CC1 (centres undefined)	-24	nt	nt	nt
CCOC(=O)c1cc(-c2ccccc2)n(CC(=O)NCc2ccccc2OC)c1C	-61*	nt	nt	nt
CN1CCN(CCCNC(=O)c2ccc3c(Cl)c4c(nc3c2)CCCC4)CC1	?	?	-14%	10µM*
CN(C)CCNC(=O)c1cc2c(s1)-c1ccccc1OC2	105	nt	?	25µM*
CCOc1ccc(CCNC(=O)c2ccc(-c3nc(COc4ccc(C)cc4)c(C)o3)cc2)cc1	-7	nt	nt	nt
O=[N+]([O-])c1ccc(N2CCOCC2)nc1	11	17%	-4%	19%
O=C(NCc1ccc[n+](CCCCS(=O)(=O)[O-])c1)c1ccc(OC(F)F)cc1	nt	-2%	26%	nt
Cc1ccc(-c2nc3nc(C)cc(N4CCN(c5cc(Cl)ccc5C)CC4)n3n2)cc1	18	nt	nt	nt
Cn1c(=O)c2c(nc(CN3CCc4ccccc4C3)n2Cc2ccccc2F)n(C)c1=O	?	4.7µM*	?	?
O=C(Cn1cc2c(n1)CCCC2)NCc1cccs1	11	nt	5.2µM*	8%
Cc1ccccc1C(=O)Nc1cccc(-c2cn3ccccc3n2)c1	-28	-2%	-58%[1.15 µM]	14µM*
CCOc1ccc(CCN2C(=S)N([C@@H](CC(C)C)CN3CCCC3CN3C(=S)NC[C@@H]3CC(C)C)C[C@@H]2Cc2ccc(O)cc2)cc1 (some centres undefined)	-40	nt	nt	0.56µM*
C=CCOc1cccc(C2c3c(oc4ccc(F)cc4c3=O)C(=O)N2CCCN2CCOCC2)c1 (centres undefined)	-4	12µM*	6%	4%
Cc1ccc2cc(C(c3nnnn3C(C)(C)C)N3CCCCCC3)c(=O)[nH]c2c1 (centres undefined)	nt	?	?	8%
O=C(OCc1ccccc1F)c1ccc(-c2nnn(Cc3ccccc3)n2)cc1	9	nt	nt	nt
CN(Cc1ccccc1)S(=O)(=O)c1ccc2[nH]cc(C(=O)NCC3CCCO3)c(=O)c2c1 (centres undefined)	-107*	73%	0.93µM*	nt
Cc1cccc(N2C(=O)N3[C@@H]4c5ccccc5OC[C@@H]4[C@@H](c4ccccc4)[C@@]3(C)C2=O)c1	13	?	?	-26%
